# Screening data deposited in PubChem BioAssay by National Center for Advancing Translational Sciences (NCATS).
# A selection: hits, their analogues and other compounds. The true share with any hit is near 19%.
# TDP1 block: blocks human tyrosyl-DNA phosphodiesterase 1; Potency, µM (top dose mostly 130 µM), for the others: at the top dose activity change, negative = inhibition, actives largely listed as inhibitors; 0.28% of 350,000 active; recombinant TDP1, AlphaScreen DNA substrate cleavage; Q9NUW8; also: nearly all actives have a fitted effect of over 40% in size
# Target sequence (Q9NUW8 whole entry, looked up): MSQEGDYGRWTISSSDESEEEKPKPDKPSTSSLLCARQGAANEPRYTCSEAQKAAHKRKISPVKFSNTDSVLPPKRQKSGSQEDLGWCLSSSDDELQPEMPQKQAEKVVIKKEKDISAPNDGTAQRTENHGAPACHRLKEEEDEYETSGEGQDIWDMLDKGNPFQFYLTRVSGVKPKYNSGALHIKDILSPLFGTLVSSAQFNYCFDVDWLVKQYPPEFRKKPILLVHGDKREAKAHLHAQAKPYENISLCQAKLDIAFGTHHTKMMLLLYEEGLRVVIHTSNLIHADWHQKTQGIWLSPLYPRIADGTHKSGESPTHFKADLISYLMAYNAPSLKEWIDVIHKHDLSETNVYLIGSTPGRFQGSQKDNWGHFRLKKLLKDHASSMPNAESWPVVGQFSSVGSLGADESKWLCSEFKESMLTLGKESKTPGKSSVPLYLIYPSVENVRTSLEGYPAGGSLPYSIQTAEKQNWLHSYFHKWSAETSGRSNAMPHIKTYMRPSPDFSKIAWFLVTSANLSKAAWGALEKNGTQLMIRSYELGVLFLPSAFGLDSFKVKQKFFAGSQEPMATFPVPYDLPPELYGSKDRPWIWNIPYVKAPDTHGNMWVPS
#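 Steps: enzyme plus compound, 15 min RT; add biotin/phosphotyrosine-FITC oligonucleotide (15 nM final), react 5 min; add donor/acceptor beads (10 ug/ml final), 10 min; read AlphaScreen. Tdp1 at 1 nM final.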
# DT40 TDP1 CPT: DT40-hTDP1 cell growth loss with CPT; chicken DT40 Tdp1-/-;hTDP1 cells + 20 nM CPT, ATP luminescence, 48 h; Potency, µM (titrated, usually from 46.2 µM), for the others: at the highest dose activity change, negative = growth inhibition, hits mostly inhibitors; 12% of 420,000 active; also: nearly all actives have a fitted effect of over 55% in size
#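 Chicken DT40 Tdp1-/- cells stably complemented with human TDP1 were seeded at 400 cells/well in medium containing 20 nM camptothecin, exposed to pin-transferred compounds, and grown at 37 °C for at least 48 hr. Viability was read as ATP luminescence.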
# RORgamma inh: blocks mouse ROR gamma transcriptional activity; Drosophila S2 Gal4-RORgamma UAS-luciferase reporter, 20 h; 5.4% of 310,000 active; Potency, µM (doses to about 53.6 µM), for inactives: top-dose activity change, negative = inhibition, usual class: inhibitors; P51450; also: nearly all actives have a fitted effect of over 60% in size
#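 Read-out: Photinus luciferase luminescence; inhibitors lower reporter signal. Insect Schneider cells with Gal4-ROR gamma fusion under metallothionein promoter, UAS reporter; 700 uM final copper sulfate induction, 20 hr, ambient temperature.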
# TDP1 cell noCPT: qHTS for Inhibitors of human tyrosyl-DNA phosphodiesterase 1 (TDP1): qHTS in cells in absence of CPT; 15% of 420,000 active; Potency, µM (highest dose often 46.2 µM), inactives show top-dose activity change, negative = growth inhibition, usual class: inhibitors; AID 686978, 2013; DT40 Tdp1-/- hTDP1 cells, no CPT, ATP luminescence, 48 h; also: nearly all actives have a fitted effect of over 55% in size
#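 DT40 Tdp1-/-;hTDP1 cells, no CPT (DMSO vehicle only), 400 cells/well; compounds pin-transferred; ≥48 hr, 37 °C; CellTiter-Glo 30 min RT dark, luminescence read.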
# VP16 counter: Gal4-VP16 reporter inhibition counter-screen; Drosophila S2 Gal4-VP16 UAS-luciferase, luminescence, 20 h; Potency, µM (highest dose often 53.6 µM), without a hit: at the top dose activity, negative = inhibition, most hits filed as inhibitors; 3.5% of 310,000 active; AID 2546;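 also: Gal4-VP16 expression switched on by copper sulfate through the metallothionein promoter; nearly all actives have a fitted effect of over 50% in size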
# * hit, by the source's call; ? = inconclusive; . = no result given; [ ] = dose if it differs, or a comment. Calls follow the shape of the dose curve; as a rule, active = well fitted curve in the direction sought with a large enough effect; inconclusive = small, poorly fitted or top-dose-only effect, or another doubt; inactive = no such curve, though single readings can be large; an effect the other way counts as inactive or inconclusive. % is scaled to controls: 0 for no effect and ±100 for the full control effect; potency is read from the fitted curve at half-maximal effect.
SMILES,TDP1 block,DT40 TDP1 CPT,RORgamma inh,TDP1 cell noCPT,VP16 counter
COc1ccc(CCNS(=O)(=O)c2ccc3c(c2)CC(C)N3C(C)=O)cc1OC (stereo not given),5.2%,-27.5%,?,?,-28.7%
CC(C)(C)[C@H]1COC(=O)[C@H](NC(=O)OCC2c3ccccc3-c3ccccc32)C/C=C\C[C@@H](CC(=O)N[C@@H](CO)Cc2ccccc2)C(=O)N1,-4.8%,7.31µM*,.,?,.
COc1ccc(N(C(=O)c2snc(C(N)=O)c2N)C(C(=O)NC2CCCC2)c2ccc3ncccc3c2)cc1 (stereo not given),0.8%,?,14.6%,-21.9%,-5.1%
CC(CCc1ccccc1)NC(=S)NC(=O)c1ccco1 (stereo not given),5.1%,-5.5%,11.2µM*,-20.7%,-69.8%
COc1ccc(Cn2c(=S)[nH]c3ccccc3c2=O)cc1,.,9.3%,8.91µM*,14.7%,10µM*
Cc1cccc(N(C)C(=O)c2cc(S(=O)(=O)N3CCc4ccccc43)cn2C)c1,.,?,?,?,-11.1%
CC(/C=N/n1c(-c2ccco2)n[nH]c1=S)=C\c1ccccc1,9.5%,?,?,?,-69.8%
CCCOc1cccc(C(=O)NC(=S)Nc2ccccc2)c1,5.1%,?,8.91µM*,?,?
Nc1nc2c(ncn2COC(CO)CO)c(=O)[nH]1,-2.7%,1.3µM*,-25.8%,2.59µM*,-6.4%
COc1ccc(OCc2nnc3n2N=C(c2ccc(Br)cc2)CS3)cc1,7.4%,?,-1.5%,?,1.1%
COC(=O)c1ccc(C(=O)N2CCCC(Nc3ccc(C(C)C)cc3)C2)nc1 (stereo not given),7.2%,?,6.2%,-13.5%,-4.7%
COc1cccc(CNC(=O)N2CCc3c(sc4c3CCCC4)C2c2ccc(F)cc2)c1 (stereo not given),1.2%,?,.,14.6µM*,.
O=C(CCCOc1ccccc1)N1CCCCC1,6.0%,-18.7%,-4.2%,-25.3%,-11.9%
Cc1onc(-c2c(Cl)cccc2Cl)c1C(=O)N1CCN(Cc2ccccc2)CC1,1.5%,-10.9%,21.8%,?,-7.0%
O=C(O)CC(=O)Nc1ccc(Oc2ccc(C(F)(F)F)cn2)c(Cl)c1,5.9%,17.0%,16.7%,10.7%,-3.2%
CCN(CC)c1ccc(/C=N/NC(=O)c2c(-c3ccccc3)noc2C)cc1,5.5%,-25.1%,11.2µM*,?,?
O=C(Nc1cccc(C(F)(F)F)c1)c1csc(-c2ccncc2)n1,2.5%,-10.2%,21.5%,?,5.5%
CCOC(=O)CN(C)Cc1cn(C)nc1-c1ccc(Oc2ccccc2)cc1,2.6%,?,.,13µM*,.
OC[C@H]1O[C@@H](n2cnc3cncnc32)[C@H](O)[C@@H]1O,9.9%[56.1 µM],0.259µM*,7.08µM*,0.461µM*,3.16µM*
C#Cc1ccc(NC(=O)C2(C)CCN2C(=O)C2(c3ccccc3)CCCC2)cc1 (stereo not given),.,23.1µM*,.,16.4µM*,.
CC1=C(C(=O)Nc2cccnc2)C(c2cccc(F)c2)n2nc(SCc3ccccc3F)nc2N1 (stereo not given),0.0%,-6.3%,.,-2.4%,.
O=C(COC(=O)c1ccccc1)NCCCCc1ccccc1,.,-10.9%,.,?,.
COc1ccc(Br)cc1/C=C/C(=O)Nc1ccc2ccccc2c1,5.5%,?,35.6%,?,-9.2%
CC(=O)Nc1ccc(C=NNc2nnc(NN=Cc3ccc(NC(C)=O)cc3)c3ccccc23)cc1,.,2.91µM*,.,4.11µM*,.
CCOc1ccc(CNCCNC(=O)c2nonc2N)cc1,2.7%,-19.2%,-2.4%,?,7.6%
SMILES,TDP1 block,DT40 TDP1 CPT,RORgamma inh,TDP1 cell noCPT,VP16 counter
COc1ccc(CNC(=O)COCc2cc(-c3cccs3)on2)cc1,6.2%,-17.1%,.,?,.
CC(=O)c1cccc(NC(=O)C2C3C=CC(C3=C(c3ccccc3)c3ccccc3)C2C(=O)O)c1 (stereo not given),-5.5%,-10.7%,-12.6%,-27.3%,-9.0%
O=C(Nc1cccc(Cl)c1N1CCOCC1)c1ccc(Br)o1,7.5%,10.3µM*,-15.9%,10.3µM*,-4.1%
CC(C)/C=C(/C(=O)c1ccc(Cl)cc1Cl)n1cncn1,.,?,?,20.6µM*,?
CCOc1ccc(-c2cc3nc(C4CCN(C(=O)OC(C)(C)C)CC4)c(C(=O)Nc4cc(OC)ccc4OC)cn3n2)cc1,3.8%,?,.,?,.
CCOC(=O)c1cccc(NC(=O)CSc2nc3ccccc3c(=O)n2CCOC)c1,-1.0%,?,5.4%,20.6µM*,0.0%
COc1ccc(CNC(=O)c2c(Nc3ccccc3C)sc(C(=O)c3ccccc3)c2N)cc1,12.2%,?,.,5.17µM*,.
C[C@@H]1NC(=O)N(c2ccc(F)cc2)C1=O,.,3.8%,2.5%,-3.2%,4.9%
COc1ccc(-c2nnc(SCC(=O)NCc3ccco3)o2)cc1,-6.7%,-28.1%,0.562µM*,2.2%,?
CCOc1ccc(C2NC(=O)C(C#N)=C(S)N2c2cccc(C)c2)cc1OC (stereo not given),-1.2%,?,-33.9%,?,-10.5%
NS(=O)(=O)c1ccc(NCc2ccccc2OCc2ccc(F)cc2)cc1,9.2%,?,?,18.4µM*,-2.1%
C=CCn1c(-c2cc3cccc(OC)c3o2)n[nH]c1=S,-2.6%,?,3.55µM*,?,?
Cc1cccc(OCC(=O)Nc2nc3ccc([N+](=O)[O-])cc3s2)c1,7.1%,-18.6%,1.6%,-11.9%,-16.4%
O=C(Cc1ccccc1)Nc1nccs1,.,-17.4%,-15.9%,-13.8%,28.2%
COc1ccc2c(c1)[C@H]1[C@H](CO2)[C@H](c2ccccc2)[C@]2(C)C(=O)N(Cc3ccc(C)cc3)CC(=O)N12,3.5%,14.6µM*,.,?,.
CCOC(=O)c1cccc(NC(=O)CSc2nc3ccccc3c(=O)n2CC)c1,-2.1%,-15.1%,7.2%,-20.3%,-0.6%
CC(C)Cn1c(S(=O)(=O)O)nc2ccccc21,0.6%,-0.1%,-24.3%,4.3%,?
CCCN1CCC(=O)N([C@H](CSc2ccccc2)CC(C)C)CC1,.,?,-17.5%,?,18.5%
CCCCC(=O)N(C)c1c(CC)nc2c(OCC(=O)C(C)(C)C)cccn12,.,-0.3%,.,-22.6%,.
CSc1cc(-c2ccc(Cl)cc2)n(Cc2ccccc2)c(=O)c1C#N,0.5%,?,11.7%,14.6µM*,7.7%
Cc1ccc(NC(=O)C(C)SCc2ccccc2)cc1 (stereo not given),2.7%,-2.5%,?,-15.5%,?
Cc1ccc(-c2nn(-c3ccccc3)c3c2cnc2ccccc23)cc1C,7.0%,-13.7%,.,-1.6%,.
